Compound activity (PubChem)
NPR1 activator = GC-A (human) enzyme activation. activation, % at 10 µM. 370,000 compounds, 0.14% hits. AID 1671463. HEK293 GC-A cells, cGMP TR-FRET, EC30 ANP; 0% at EC30 ANP, 100% saturating ANP. P16066; in the data active = activation above about 40%
Target sequence (P16066 whole entry, looked up): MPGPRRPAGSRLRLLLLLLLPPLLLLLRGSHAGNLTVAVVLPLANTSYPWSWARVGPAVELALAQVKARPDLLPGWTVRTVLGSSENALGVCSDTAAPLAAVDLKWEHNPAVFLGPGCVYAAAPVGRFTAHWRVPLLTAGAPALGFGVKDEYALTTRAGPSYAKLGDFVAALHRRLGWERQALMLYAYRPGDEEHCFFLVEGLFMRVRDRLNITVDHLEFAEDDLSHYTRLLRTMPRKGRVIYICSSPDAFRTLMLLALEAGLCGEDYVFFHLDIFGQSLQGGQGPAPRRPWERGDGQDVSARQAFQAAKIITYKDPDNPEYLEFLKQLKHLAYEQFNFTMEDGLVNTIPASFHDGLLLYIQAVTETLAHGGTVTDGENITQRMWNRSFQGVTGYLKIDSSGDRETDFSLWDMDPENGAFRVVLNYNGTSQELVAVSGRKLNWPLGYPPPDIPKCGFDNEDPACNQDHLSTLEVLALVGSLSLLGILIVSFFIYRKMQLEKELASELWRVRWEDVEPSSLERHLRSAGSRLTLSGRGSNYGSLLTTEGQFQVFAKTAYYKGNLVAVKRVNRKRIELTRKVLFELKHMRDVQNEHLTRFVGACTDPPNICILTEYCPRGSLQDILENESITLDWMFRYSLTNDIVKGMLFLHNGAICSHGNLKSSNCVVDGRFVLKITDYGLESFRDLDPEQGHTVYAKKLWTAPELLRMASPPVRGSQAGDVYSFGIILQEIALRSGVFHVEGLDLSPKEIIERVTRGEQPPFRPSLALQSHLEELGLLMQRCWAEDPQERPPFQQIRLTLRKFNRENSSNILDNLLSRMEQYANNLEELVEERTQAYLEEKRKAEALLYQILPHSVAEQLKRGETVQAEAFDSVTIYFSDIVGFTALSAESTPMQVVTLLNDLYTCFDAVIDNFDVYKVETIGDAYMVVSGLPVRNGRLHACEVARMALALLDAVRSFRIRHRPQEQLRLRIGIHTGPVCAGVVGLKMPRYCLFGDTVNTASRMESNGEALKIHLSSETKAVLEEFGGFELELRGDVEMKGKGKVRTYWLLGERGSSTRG
HTR2A ag = agonists of mouse serotonin 5-HT2A receptor (HTR2A); CHO-K1 mHTR2A beta-arrestin complementation, luminescence; percent of 30 µM serotonin response; activation, % at 7.6 µM; 360,000 compounds, 0.66% hits; AID 624169;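 active = activation above a run cutoff, the mean activation of all tested compounds plus 3 SD, cut at about 14% in these data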;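 also: 0% = plate median of compound wells and 100% = 30 µM serotonin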
bovine MsrA act = activators of bovine methionine sulfoxide reductase A; purified bovine MsrA, absorbance read-out; activation, % at 10.6 µM; 360,000 compounds, 0.3% hits; AID 602163; in the data active = activation above about 7.5%;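 also: 0% = vehicle and 100% = reference activator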
MsrA inhibitor = inhibitors of bovine MsrA; purified bovine MsrA, absorbance read-out; inhibition, % at 15.5 µM; 360,000 compounds, 0.75% hits; in the data active = inhibition above about 4.5%;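 also: 0% = vehicle wells with enzyme and 100% = reference inhibitor wells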
GC-B act = GC-B (human) receptor activation; activation, % at 10 µM; 370,000 compounds, 0.11% hits; P20594; HEK293-GC-B cells, CNP EC30, cGMP TR-FRET; 0% at EC30 CNP, 100% saturating CNP;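 active = activation at 10 µM reaching about 35% in either raw or pattern-adjusted values, limit read from the data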
MsrA act confirm = bovine methionine sulfoxide reductase A activation confirmed; shares compounds with bovine MsrA act; AID 602270; purified bovine MsrA, absorbance read-out; 1,000 compounds, 12% hits; activation, % at 10.6 µM; in the data active = activation above about 4%;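 also: enzyme coupled to thioredoxin and thioredoxin reductase with NADPH; 0% = vehicle wells and 100% = reference activator wells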
Active calls of the source: *; x = not tested or not shown. This is a sample that favours compounds with a hit; in the whole collection about 1.8% have one here.

SMILES	NPR1 activator	HTR2A ag	bovine MsrA act	MsrA inhibitor	GC-B act	MsrA act confirm
CCNC(=O)C[C@H]1CC[C@H]2[C@@H](COc3ccc(NC(=O)c4ccc5c(c4)OCO5)cc3C(=O)N2C)O1	1.4	x	x	x	-2.4	x
CCOc1ccc(-n2c(SCC(=O)Nc3ccc(Oc4ccccc4)cc3)nnc2-c2ccncc2)cc1	0.9	x	x	x	-4.0	x
S=c1[nH]nc(Cc2ccccc2)n1Cc1ccco1	-2.3	15.2*	7.7*	-1.0	-0.1	0.3
COC(=O)[C@]12C[C@H](CC(=O)N3CCSCC3)C(=O)N(CCc3ccc(OC)c(OC)c3)C1=C[C@H](C1CCCC1)O[C@@H]2C	0.5	x	x	x	-1.6	x
NS(=O)(=O)c1ccc(NC(=O)COC(=O)c2ccc([N+](=O)[O-])s2)cc1	-2.5	5.5	27.8*	2.0	-1.2	12.0*
COC(=O)c1ccc(/C=C2/SC(=S)N(CCC(=O)NCCCN3CCOCC3)C2=O)cc1	-3.3	4.1	8.1*	0.7	-1.1	-3.2
O=C(NCc1nnnn1-c1ccc(F)cc1)C1CC(=O)N(c2ccc(F)cc2)C1 (stereo not given)	-1.7	-3.6	-0.4	0.6	1.9	x
O=C(N/N=C/c1ccc(O)c2ncccc12)c1cccc(Br)c1	-1.9	-7.6	15.3*	3.0	-3.8	-0.8
Cc1ccc(C2(C)NC(=O)N(CC(=O)Nc3ccc4c(c3)OCO4)C2=O)cc1 (stereo not given)	0.7	-2.5	11.1*	-0.1	1.5	-3.3
CCOc1cc(/C=N/Nc2nnc(C)n2N)ccc1OC(C)=O	-5.2	5.1	26.9*	0.2	-0.6	0.8
Cc1c(Cl)ccc2sc(NC(=O)CN3C(=O)c4ccccc4C3=O)nc12	11.3	8.5	0.1	0.4	-4.0	x
COC(=O)CN1C(=O)C(O)(CC(=O)c2ccccc2)c2ccccc21 (stereo not given)	2.8	0.5	-0.8	-0.2	4.9	x
CCc1nnc(N/N=C\c2ccc(OC(C)=O)c(OC)c2)n1N	-4.0	7.0	12.1*	0.7	1.6	-2.3
Cc1nnc(SCCC#N)n(CCC#N)c1=O	3.7	2.5	9.2*	-0.2	0.9	-1.7
S=c1[nH]nc(-c2cc(-c3ccccc3)n[nH]2)n1N=Cc1cccc(OCc2ccccc2)c1	0.5	x	x	x	-16.7	x
O=C1C(Nc2ccc(O)cc2)=C/C(=N/S(=O)(=O)c2cccs2)c2ccccc21	-14.8	-2.9	9.9*	48.6*	-10.1	7.9*
CN(C)c1cccc(C(=O)OCC(=O)Nc2ccccc2-c2ccccc2)c1	8.5	-1.9	-2.3	0.8	-0.9	x
Nn1c(SCc2cccc3ccccc23)nnc1-c1n[nH]c2c1CCC2	-8.3	x	x	x	-14.8	x
N#Cc1ccccc1NCCCN1CCC(C(O)(c2ccccc2)c2ccccc2)CC1	-18.9	x	x	x	-25.7	x
CCCCNCCCCOc1ccccc1	-2.3	-1.6	-0.1	1.0	-4.3	x
CCOC(=O)CC(NC(=O)c1cccc2c1C(=O)N(Cc1cccnc1)C2)c1ccc(OCC)c(OC)c1 (stereo not given)	14.2	-1.8	8.6*	-1.1	8.6	3.3
Cc1ccc(-n2nnnc2CNC(=O)C2CC(=O)N(c3ccc(F)cc3)C2)cc1C (stereo not given)	1.0	5.6	7.7*	-0.5	-2.5	-1.3
Cc1cc(NC(=O)c2ccc(Cl)cc2)n(CCOC(=O)c2ccc(Cl)cc2)n1	-3.3	-0.5	9.1*	0.0	-0.7	1.1
CN(CC(=O)Nc1ccccc1Cl)C(=O)COC(=O)c1ccc([N+](=O)[O-])s1	1.8	3.9	12.3*	0.9	-3.9	1.9
Cc1cc(-c2ccccc2)cc(=O)[nH]1	-1.5	0.0	12.8*	1.3	-3.1	-1.9
SMILES	NPR1 activator	HTR2A ag	bovine MsrA act	MsrA inhibitor	GC-B act	MsrA act confirm
CCOC(=O)c1ccc(-n2ccnc2)c(NC(=O)c2ccc(Cl)cc2)c1	0.4	-1.8	8.1*	-0.8	-0.2	0.8
N#C/C(=C(/O)COC(=O)c1ccc(O)cc1)c1nc2ccccc2[nH]1	1.5	0.4	-5.0	0.0	0.1	x
COC(=O)c1cccc(Nc2nc(-c3cccnc3)nc3ccccc23)c1	-3.1	-3.2	-3.5	0.9	-2.0	x
CCOC(=O)CSc1ncnc2c1nnn2-c1ccc(F)cc1	4.0	2.5	-2.8	0.4	-9.0	x
Nc1[nH]c(C(=O)c2ccccc2)c(-c2cccc3ccccc23)c1C(=O)NC1CCCCC1	-6.7	x	x	-0.4	-6.2	x
C[C@H]1CN(c2ccc(N3CCNC[C@@H]3C)cc2C#N)CCN1Cc1ccccc1	2.2	x	x	-0.3	3.3	x
Cc1ccc(-c2cc3c(nn2)-c2ccccc2C3=O)cc1	1.5	-10.4	4.8	-0.5	-7.3	x
Cc1ccc(S(=O)(=O)N2CCN(C(=O)COC(=O)COc3ccccc3)CC2)cc1	0.3	8.5	9.9*	0.3	-4.3	-3.7
CC(=O)c1cccc(NC(=O)c2ccc([N+](=O)[O-])o2)c1	-0.2	-2.3	3.8	1.2	-5.2	x
COC(=O)C1CN(Cc2ccc(OC)cc2)CCS(=O)(=O)N1Cc1cn(Cc2ccc(F)cc2)nn1 (stereo not given)	-2.9	x	x	x	0.1	x
O=C(COC(=O)c1ccc([N+](=O)[O-])s1)NC(=O)NCc1ccccc1	-2.2	-7.5	15.3*	0.8	-0.2	-0.4
CCOc1cc(N2CCOCC2)c(OCC)cc1NC(=O)COc1ccccc1[N+](=O)[O-]	4.6	3.0	-0.2	-0.6	14.5	x
O=C(COC(=O)c1ccc([N+](=O)[O-])s1)NCc1ccc(F)cc1	-0.1	3.1	26.4*	0.2	-2.3	21.9*
O=C(Nc1nnc(-c2ccco2)o1)c1ccc(S(=O)(=O)N2CCCC2)cc1	-2.1	0.1	15.6*	1.5	0.1	-2.2
O=C(COC(=O)c1ccc([N+](=O)[O-])s1)NCCc1ccccc1	x	17.2*	25.5*	x	x	15.6*
COC(=O)c1ccc(CN2CC3CC(c4ccccc4)N4CCCC34C2=O)cc1 (stereo not given)	0.0	x	x	x	-4.8	x
Cc1ccc(N/N=C2/CCCNC2=O)cc1	-0.1	-0.7	-9.8	0.4	-0.1	x
COc1cccc(C2CC(c3cccs3)=NN2C(=O)c2ccco2)c1O (stereo not given)	9.1	-1.7	-4.7	2.1	5.4	x
CCO[C@H]1OC(C(=O)NC2CC2)=C[C@@H](c2c[nH]c3ccccc23)[C@@H]1CCCO	-0.3	4.3	8.4*	-0.8	-2.9	-1.1
CC(NC(=O)COC(=O)c1ccc([N+](=O)[O-])s1)c1ccccc1 (stereo not given)	0.9	5.5	-3.8	-0.5	2.1	x
Cc1cccc(OCCC(=O)OC(C)C(=O)Nc2ccc(Cl)cn2)c1 (stereo not given)	0.4	-7.3	15.5*	-0.4	-11.9	-1.9
Cc1cccc2cc3cccc(C)c3nc12	-14.5	-4.8	8.9*	-0.3	-3.6	0.3
Cc1ccc(Cn2cc(CN3[C@H](c4ccccc4)COc4cc(Br)ccc4S3(=O)=O)nn2)cc1	-1.2	x	x	x	3.4	x
CCOC(=O)CNc1c(-c2ccccc2)nc2ccc(Cl)cn12	7.4	-0.9	0.1	1.5	11.0	x
